KKLEB cytotox = reduces viability of KKLEB cystic fibrosis airway cells; KKLEB CF airway cells viability, ATPlite luminescence, overnight; stronger effect = lower value; cells stimulated with P. aeruginosa culture filtrate; activity change (cytotoxicity), % at 5 µM; 360,000 tested, 0.36% active; AID 602141;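 active = corrected activity change at or below -50% at 5 µM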
CF NFkB inh = blocks PAF-induced NF-kB reporter in cystic fibrosis cells. KKLEB NF-kB-GFP reporter, GFP fluorescence overnight. inhibition, % at 5 µM. 360,000 tested, 0.86% active. AID 588850;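 active = at least 50% inhibition at 5 µM, scaled per plate between neutral and stimulator controls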;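 note: PAF is a Pseudomonas aeruginosa culture filtrate used as stimulus; plate controls were PAF-stimulated DMSO wells for no effect and unstimulated DMSO wells for full effect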
PPC-1+TRAIL kill = PPC-1 cancer cell killing with TRAIL present; PPC-1 cells + TRAIL, ATPLite viability luminescence; 220,000 tested, 0.41% active; cell killing (% activity), % at 4 µM or 5 µM; AID 1443;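 active = cell killing above 50% in the first pass at 4 µM, then a duplicate retest at 5 µM averaging 50% or more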;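 note: plate controls were cells with TRAIL plus DMSO for no effect and medium-only wells lacking cells for full effect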
HIF-2a inh = HIF-2a inhibition; 786-0 RCC cells HIF-2a reporter, luciferase luminescence, overnight; inhibition, % at 18.8 µM; 360,000 tested, 0.72% active; AID 624352;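 active = inhibition of the luminescence signal of 40% or more relative to plate controls, in a single-dose primary screen at 18.75 µM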
iPSC survival up = increases survival of single human iPS cells. hiPSC single-cell survival, ATPlite luminescence; 100% = ROCK inhibitor wells, 0% = DMSO. survival enhancement, % at 20 µM. 360,000 tested, 0.044% active. AID 602274; in the data active = survival enhancement above about 18%;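 note: cells exposed to compounds for 16 hours before the ATP read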
TRAIL sens C8 = caspase-8 TRAIL sensitization; AID 624354; inhibition (viability loss, TRAIL sensitization), % at 10 µM; NB7+C8 cells + TRAIL, ATPlite viability luminescence; 360,000 tested, 1% active;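 active = compounds causing at least 50% loss of cell viability in the single-dose screen, relative to plate controls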
Active calls of the source: *; · = no result shown. Sampled rows, rich in hits. Any-hit rate of the full collection: about 2.2%.

SMILES	KKLEB cytotox	CF NFkB inh	PPC-1+TRAIL kill	HIF-2a inh	iPSC survival up	TRAIL sens C8
O=C(COC(=O)c1ccc(Br)o1)Nc1ccc(Br)cc1	-6.6	17.6	·	-6.5	-0.3	-8.4
CN(C)CCNc1ccc(CO)c2oc3ccc(O)cc3c(=O)c12	4.0	-87.7	·	41.1*	-3.9	22.6
COc1ccc(-c2cn3cc(Cl)ccc3n2)cc1OC	14.0	-33.6	6.7	-285.5	-1.3	10.3
O=C1[C@H]2[C@@H](/C=C/c3ccccc3)N3C(=O)CN(CC4CC4)C(=O)[C@@]3(Cc3ccccc3)[C@H]2C(=O)N1c1ccccc1	3.2	-5.9	·	4.7	-0.2	54.9*
O=[N+]([O-])c1ccc(CN2C=NS(=O)(=O)c3ccccc32)cc1	-33.2	7.2	11.7	13.5	-0.8	-6.9
COc1ccc(-n2c(C)c(C(C)=O)c(C(C)=O)c2C)cc1	-13.4	8.0	13.0	7.2	-2.6	-14.5
COc1ccc(C(=O)Nc2cc(C)c(NC(=O)c3ccccn3)cn2)cc1	-13.3	2.0	·	-202.8	-0.7	68.8*
CC(C)(CNc1ccc(S(=O)(=O)C(F)(F)F)cc1[N+](=O)[O-])N1CCOCC1	4.2	-0.3	·	8.5	-0.4	16.8
O=[N+]([O-])c1ccccc1S(=O)(=O)N1CCN(c2ccc(F)cc2)CC1	-9.2	-4.2	·	-2.8	0.5	-1.8
C/C(=N\NC(=O)Cn1nc(C)c([N+](=O)[O-])c1C)c1ccc(Cl)s1	5.2	5.3	14.6	18.9	0.4	-5.1
CCCCCC(=O)N1C[C@@H](n2cc(COC(=O)c3ccccc3)nn2)[C@H](O)C[C@@H]1c1ccc(Cl)cc1	-11.4	6.7	·	18.2	-1.3	15.9
CCOc1ccc2nc(NC(=O)c3cccc(-c4cc5ccccc5oc4=O)c3)sc2c1	-58.2*	50.4*	0.8	-53.2	-0.5	70.7*
CCN(CC)c1ccc(NC(=O)Nc2ccccc2)cc1	-12.9	-5.3	·	-246.5	-0.7	59.2*
CCC(C)[C@@H](NC(=O)OC(C)(C)C)c1nnc(S(=O)(=O)Cc2cccc(C)c2)o1 (some centres undefined)	-6.9	82.2*	1.0	39.5	-2.7	-2.6
CC(=O)c1cccc(NC(=O)c2ccccc2N(Cc2ccccc2)S(C)(=O)=O)c1	11.6	-10.9	·	10.6	0.8	2.4
O=C(CSc1nnc2ccc(-c3ccc(Br)cc3)nn12)NCC1CCCO1 (centres undefined)	6.1	-13.4	·	11.7	0.1	8.8
COc1cccc(-c2cc(C(=O)Nn3cnnc3)c3ccccc3n2)c1	6.2	3.1	18.8	-8.8	-3.4	52.4*
C#CC[N+](C)(C)CCCCCCCC	-16.4	36.8	-21.9	10.5	-3.6	-0.1
CCOC(=O)c1ccc(N=c2sc(C(=O)OC)cc(=O)n2-c2ccc(C(=O)OCC)cc2)cc1	-19.4	16.6	-4.1	38.9	13.1	64.7*
CCC(=O)N1CCN(c2nc(CC)nc3sc4c(c23)CCCC4)CC1	-13.9	12.4	·	14.5	0.8	1.9
COc1ccc(/C(N)=N/OC(=O)c2ccc3c(c2)OCO3)cc1OC	-5.7	10.0	48.7	-266.8	-2.4	81.6*
CN1C(=O)/C(=C\c2cc(N=Nc3ccccc3)ccc2O)SC1=S	-36.3	50.1*	-7.0	-33.4	4.5	-0.9
CCOC(=O)/C=c1\s/c(=C\c2ccc3cc(OC)ccc3c2)c(=O)n1CC(=O)NCc1ccc2c(c1)OCO2	-17.9	-6.2	14.9	6.0	-1.8	-4.0
CNc1ncnc(Sc2nc(N)nc3nc[nH]c23)c1[N+](=O)[O-]	5.1	3.8	·	9.1	-0.7	73.8*
O=C(/C=C/c1ccccc1)C1C(=O)c2ccccc2C1=O	-22.8	-5.5	37.1	-84.7	-3.1	87.3*
O=C(NCc1cccnc1)C1CC(c2ccc(Cl)c(Cl)c2)=NO1 (centres undefined)	-12.4	10.6	·	0.7	-0.7	-0.9
CCCOc1ccc(/C=N/Nc2cc(N3CCOCC3)ncn2)c(O)c1	-41.6	53.7*	·	17.6	-0.3	25.4
CCOc1cccc2cc(-c3nnc(NCc4ccco4)s3)c(=O)oc12	5.7	-4.8	13.9	-197.0	-0.2	55.4*
O=C(CCCN1C(=O)/C(=C/c2ccccc2Cl)SC1=S)NNC(=O)c1ccc(Cl)cc1Cl	-8.4	2.7	9.1	73.4*	0.2	14.7

Bioassay records (PubChem BioAssay)
